{"source": "PubChem BioAssay", "note": "Unmarked numbers belong to inactive results.", "data": [{"test": "budding yeast growth changes without added modifier – OD600, strain BY4716, 24 h, basal condition, primary screen (AID 1173)", "conditions": "S. cerevisiae BY4716 growth, OD600, 24 h; higher = more signal, called active from +8 up or from −8 down", "values": [{"smiles": "COCCCNC(=O)[C@]1(CCC(=O)OC(C)(C)C)N=C(c2ccc(OCCCO)cc2)O[C@@H]1c1ccccc1CN=[N+]=[N-]", "z-score": -0.199}, {"smiles": "COCCOC(=O)N1C(=O)[C@@]2(c3cc(C#CCC(C(=O)OC)C(=O)OC)ccc31)[C@H](c1ccccc1OCCO)N1[C@H](c3ccccc3)[C@H](c3ccccc3)OC(=O)[C@H]1[C@@H]2C(=O)NC[C@H](O)c1ccccc1", "z-score": 1.67}, {"smiles": "O=C1c2ccccc2[C@](Cc2ccccc2I)(C(=O)NCC(F)(F)F)[C@H](c2ccc(CO)cc2)N1Cc1ccccc1Cl", "z-score": -1.32}, {"smiles": "COc1cc2c(cc1O)C(c1cccs1)N(C)CC2", "note": "(centres undefined)", "z-score": 1.11}, {"smiles": "C=C[C@@H](COC(=O)OC(C)(C)C)N(Cc1ccc(OC)cc1)S(=O)(=O)c1ccc(Br)cc1", "z-score": 0.119}, {"smiles": "CCS[C@H]1[C@@H](C(=O)O)[C@H](c2ccc(C)cc2)N(S(=O)(=O)c2ccc(C)cc2)[C@@H]1CC", "z-score": 0.788}, {"smiles": "CN1C(=O)C2C=CC(C(O)C#Cc3ccccc3)N(N3CCCCC3)C2C1=O", "note": "(centres undefined)", "z-score": -0.375}, {"smiles": "O=C1O[C@H](c2ccccc2)[C@H](c2ccccc2)N2[C@H]1[C@@H](C(=O)N1CCCCCCC1)[C@]1(C(=O)Nc3ccc(C#CCCO)cc31)[C@H]2c1ccccc1OCCO", "z-score": 1.09}, {"smiles": "CC(C)C(=C=CC[C@@H](O)c1ccc(OCCO)cc1)C[C@@H](O)COCc1ccccc1", "z-score": -2.26}, {"smiles": "CCCC[C@H]1OB(O)C[C@H]2C1=C(COC)Cn1c(=O)n(-c3ccccc3)c(=O)n12", "z-score": -0.607}, {"smiles": "CCC[C@@H]1C[C@@]1(CCC)[C@@H](NS(=O)(=O)c1cccc2cccnc12)c1ccc(Cl)cc1", "z-score": 1.43}, {"smiles": "[N-]=[N+]=Nc1ccccc1[C@@H]1OC(c2ccc(OCCCO)cc2)=N[C@]1(CCS(=O)(=O)c1ccccc1)C(N)=O", "z-score": -0.0185}, {"smiles": "COC(=O)[C@@]1(Cc2ccc(F)cc2)[C@H]2c3cc(C(=O)N(C)C)n(Cc4ccc(Cl)c(C(F)(F)F)c4)c3C[C@H]2CN1C(=O)c1ccccc1", "z-score": 0.359}, {"smiles": "CO[C@H]1O[C@H](CO)[C@@H](OC(=O)Nc2ccc(Oc3ccccc3)cc2)[C@H](OC(=O)Nc2ccc3c(c2)OCO3)[C@H]1OC(=O)Nc1ccc2c(c1)OCO2", "z-score": 0.759}, {"smiles": "CC(C)=CCCC(C)=CC(O)C1C=CC2C(=O)N(C)C(=O)C2N1Nc1ccccc1", "note": "(centres undefined)", "z-score": -4.94}, {"smiles": "CCOC(=O)C[C@H]1[C@H](OC(=O)c2ccc(-c3ccccc3)cc2)[C@@H](NC(=O)Cc2ccc(OC)cc2)c2cc(OCCCO)ccc2N1C(=O)c1ccccc1", "z-score": 0.695}, {"smiles": "CC(C)C[C@@H]1NC(=O)[C@@H]2C[C@H](C(=O)NCc3ccc(F)cc3)[C@H](c3cccc(OCCO)c3)N2C1=O", "z-score": -0.929}, {"smiles": "NC(=O)NCC#Cc1ccc2c(c1)[C@]1(C(=O)N2)[C@H](c2ccccc2OCCO)N2[C@H](c3ccccc3)[C@H](c3ccccc3)OC(=O)[C@H]2[C@@H]1C(=O)Nc1nc2ccccc2s1", "z-score": 1.21}, {"smiles": "C=C(CCCC)/C(=C/C[C@@H](OC(=O)c1ccncc1)c1ccc(OCCO)cc1)c1cc(C(=O)OC)ccc1OC", "z-score": 1.1}, {"smiles": "C=C(C)[C@@H]1CC=C(C(O)C2C=CC3C(=O)N(C)C(=O)C3N2Nc2ccccc2)CC1", "note": "(some centres undefined)", "z-score": 0.773}, {"smiles": "O=C1N[C@@H](Cc2ccccc2)C(=O)N2[C@@H]1C[C@@H](C(=O)O)[C@H]2c1cccc(OCCO)c1", "z-score": 0.165}, {"smiles": "COC(=O)C(CC#Cc1ccc2c(c1)[C@]1(C(=O)N2)[C@H](c2ccc(OCCO)cc2)N2[C@H](c3ccccc3)[C@H](c3ccccc3)OC(=O)[C@H]2[C@@H]1C(=O)Nc1nc2ccccc2s1)C(=O)OC", "z-score": 2.09}, {"smiles": "C=CCN1C(=O)[C@@]2(Cc3ccccc31)N=C(c1ccc(OCCCO)cc1)O[C@H]2c1ccccc1", "z-score": -2.94}]}, {"test": "viability profiling in MM1S myeloma cells – cell-based, resazurin fluorescence, basal, 24 h, PK04 Diversity Set, profiling panel (AID 1174);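 further: MM1S multiple myeloma cell line; test concentration not given here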", "conditions": "higher = more signal, called active from +8 up or from −8 down", "values": [{"smiles": "COc1cc2c(cc1OC)CN(C(=O)[C@H]1[C@@H]3C(=O)O[C@@H](c4ccccc4)[C@@H](c4ccccc4)N3[C@@H](c3ccc(O)cc3)[C@]13C(=O)Nc1ccccc13)CC2", "z-score": -0.426}, {"smiles": "C=CCNC(=O)[C@@H]1[C@H]2C(=O)O[C@H](c3ccccc3)[C@H](c3ccccc3)N2[C@H](c2ccc(OCCO)cc2)[C@@]12C(=O)Nc1ccc(C#CCC(C(=O)OC)C(=O)OC)cc12", "z-score": -6.55}, {"smiles": "COCCOC(=O)N1C(=O)[C@@]2(c3cc(C#CC4(O)CCCCCC4)ccc31)[C@H](c1ccc(OCCO)cc1)N1[C@H](c3ccccc3)[C@H](c3ccccc3)OC(=O)[C@H]1[C@@H]2C(=O)N1CCN(c2ncccn2)CC1", "z-score": -0.549}, {"smiles": "CC1(C)[C@@H]2CC(C(O)C3C=CC4C(=O)N(c5ccccc5)C(=O)C4N3Nc3ccc([N+](=O)[O-])cc3)=C[C@H]1C2", "note": "(some centres undefined)", "z-score": 0.218}, {"smiles": "NC(=O)NCC#Cc1ccc2c(c1)[C@]1(C(=O)N2)[C@H](C(N)=O)[C@H]2C(=O)O[C@H](c3ccccc3)[C@H](c3ccccc3)N2[C@@H]1c1ccc(O)cc1", "z-score": 0.204}, {"smiles": "O=C(c1ccccc1)N1Cc2ccccc2C[C@@]2(COC(c3ccc(OCCCO)cc3)=N2)C1=O", "z-score": 0.26}, {"smiles": "C=CC[C@]1(C(=O)NCc2ccccc2)N=C(c2ccc(OCCCO)cc2)O[C@H]1c1ccccc1N=[N+]=[N-]", "z-score": -1.93}, {"smiles": "CC1CC/C=C\\[C@H]2OC34C=CCN(C(C)(C)C)C(=O)[C@H]3N(C(C)CO)C(=O)[C@@H]4C2C(=O)O1", "note": "(some centres undefined)", "z-score": -2.21}, {"smiles": "CCOC(=O)C[C@H]1[C@H](OC(=O)c2ccc(C(=O)c3ccccc3)cc2)[C@@H](NC(=O)c2ccccc2)c2cc(OCCCO)ccc2N1C(=O)Cc1ccc(OC)cc1", "z-score": 0.399}, {"smiles": "COCCOC(=O)N1C(=O)[C@@]2(c3cc(C#CCNC(N)=O)ccc31)[C@H](C(=O)Nc1nc3ccccc3s1)[C@H]1C(=O)O[C@H](c3ccccc3)[C@H](c3ccccc3)N1[C@@H]2c1ccc(OCCO)cc1", "z-score": 0.114}, {"smiles": "CC(C)OC(=O)C=C1C[C@@H](c2ccccn2)O[C@@H](c2ccccn2)O1", "z-score": -0.377}, {"smiles": "COC(=O)C(CC#Cc1ccc2c(c1)[C@]1(C(=O)N2)[C@H](c2ccc(OCCO)cc2)N2[C@H](c3ccccc3)[C@H](c3ccccc3)OC(=O)[C@H]2[C@@H]1C(=O)N1CCc2cc(OC)c(OC)cc2C1)C(=O)OC", "z-score": 0.164}, {"smiles": "COc1ccc([Si](C)(C)[C@H]2[C@H](CC(=O)N3Cc4ccccc4C[C@H]3CO)O[C@@]3(C(=O)N(Cc4cccc(N5CCC5=O)c4)c4ccccc43)[C@@H]2C)cc1", "z-score": -2.31}, {"smiles": "COCCCNC(=O)[C@]1(CCC(=O)OC(C)(C)C)N=C(c2ccc(OCCCO)cc2)O[C@@H]1c1ccccc1CN=[N+]=[N-]", "z-score": -0.123}, {"smiles": "COCCOC(=O)N1C(=O)[C@@]2(c3cc(C#CCC(C(=O)OC)C(=O)OC)ccc31)[C@H](c1ccccc1OCCO)N1[C@H](c3ccccc3)[C@H](c3ccccc3)OC(=O)[C@H]1[C@@H]2C(=O)NC[C@H](O)c1ccccc1", "z-score": -2.44}, {"smiles": "O=C1c2ccccc2[C@](Cc2ccccc2I)(C(=O)NCC(F)(F)F)[C@H](c2ccc(CO)cc2)N1Cc1ccccc1Cl", "z-score": 0.519}, {"smiles": "COc1cc2c(cc1O)C(c1cccs1)N(C)CC2", "note": "(centres undefined)", "z-score": -1.55}, {"smiles": "C=C[C@@H](COC(=O)OC(C)(C)C)N(Cc1ccc(OC)cc1)S(=O)(=O)c1ccc(Br)cc1", "z-score": 0.67}, {"smiles": "CCS[C@H]1[C@@H](C(=O)O)[C@H](c2ccc(C)cc2)N(S(=O)(=O)c2ccc(C)cc2)[C@@H]1CC", "z-score": -0.751}, {"smiles": "CN1C(=O)C2C=CC(C(O)C#Cc3ccccc3)N(N3CCCCC3)C2C1=O", "note": "(centres undefined)", "z-score": -0.347}, {"smiles": "O=C1O[C@H](c2ccccc2)[C@H](c2ccccc2)N2[C@H]1[C@@H](C(=O)N1CCCCCCC1)[C@]1(C(=O)Nc3ccc(C#CCCO)cc31)[C@H]2c1ccccc1OCCO", "z-score": -1.12}, {"smiles": "CC(C)C(=C=CC[C@@H](O)c1ccc(OCCO)cc1)C[C@@H](O)COCc1ccccc1", "z-score": 0.189}, {"smiles": "CCCC[C@H]1OB(O)C[C@H]2C1=C(COC)Cn1c(=O)n(-c3ccccc3)c(=O)n12", "z-score": -0.228}, {"smiles": "CCC[C@@H]1C[C@@]1(CCC)[C@@H](NS(=O)(=O)c1cccc2cccnc12)c1ccc(Cl)cc1", "z-score": -0.151}, {"smiles": "[N-]=[N+]=Nc1ccccc1[C@@H]1OC(c2ccc(OCCCO)cc2)=N[C@]1(CCS(=O)(=O)c1ccccc1)C(N)=O", "z-score": -0.706}, {"smiles": "COC(=O)[C@@]1(Cc2ccc(F)cc2)[C@H]2c3cc(C(=O)N(C)C)n(Cc4ccc(Cl)c(C(F)(F)F)c4)c3C[C@H]2CN1C(=O)c1ccccc1", "z-score": -2.72}, {"smiles": "CO[C@H]1O[C@H](CO)[C@@H](OC(=O)Nc2ccc(Oc3ccccc3)cc2)[C@H](OC(=O)Nc2ccc3c(c2)OCO3)[C@H]1OC(=O)Nc1ccc2c(c1)OCO2", "z-score": 0.0487}, {"smiles": "CC(C)=CCCC(C)=CC(O)C1C=CC2C(=O)N(C)C(=O)C2N1Nc1ccccc1", "note": "(centres undefined)", "z-score": -1.37}, {"smiles": "CCOC(=O)C[C@H]1[C@H](OC(=O)c2ccc(-c3ccccc3)cc2)[C@@H](NC(=O)Cc2ccc(OC)cc2)c2cc(OCCCO)ccc2N1C(=O)c1ccccc1", "z-score": -0.113}, {"smiles": "CC(C)C[C@@H]1NC(=O)[C@@H]2C[C@H](C(=O)NCc3ccc(F)cc3)[C@H](c3cccc(OCCO)c3)N2C1=O", "z-score": 0.279}, {"smiles": "NC(=O)NCC#Cc1ccc2c(c1)[C@]1(C(=O)N2)[C@H](c2ccccc2OCCO)N2[C@H](c3ccccc3)[C@H](c3ccccc3)OC(=O)[C@H]2[C@@H]1C(=O)Nc1nc2ccccc2s1", "z-score": 0.528}]}]}
